Screening results as filed in PubChem BioAssay.
p53ts 39C tox: p53ts cell cytotoxicity, nonpermissive temperature; H1299-p53A138V viability at 39C, ATP luminescence, 24 h; Potency, µM (highest dose often 46.1 µM), most hits filed as cytotoxic; 130,000 compounds, 1.5% hits; further: nearly all actives have a fitted effect of over 55% in size
p53ts 32C tox: kills p53ts cells at the permissive temperature; Potency, µM (series often up to 46.1 µM), most hits filed as cytotoxic; 130,000 compounds, 0.93% hits; H1299-p53A138V at 32C, ATP luminescence viability, 24 h; further: nearly all actives have a fitted effect of over 55% in size
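ATP-content luminescence (ATPlite) read-out after 24 h compound exposure at 32C in H1299-p53A138V cells (600/well). Tested up to 46 uM. Normalized to DMSO (0%) and 100 uM tamoxifen (100% killing); Hill-fit AC50.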
Luciferase inh: inhibitors of firefly luciferase; purified firefly luciferase, luminescence, 8 min; Potency, µM (series often up to 57.1 µM), most hits filed as inhibitors; 72,000 compounds, 2.2% hits; AID 411; further: nearly all actives have a fitted effect of over 40% in size
Target sequence (P08659 whole entry, looked up): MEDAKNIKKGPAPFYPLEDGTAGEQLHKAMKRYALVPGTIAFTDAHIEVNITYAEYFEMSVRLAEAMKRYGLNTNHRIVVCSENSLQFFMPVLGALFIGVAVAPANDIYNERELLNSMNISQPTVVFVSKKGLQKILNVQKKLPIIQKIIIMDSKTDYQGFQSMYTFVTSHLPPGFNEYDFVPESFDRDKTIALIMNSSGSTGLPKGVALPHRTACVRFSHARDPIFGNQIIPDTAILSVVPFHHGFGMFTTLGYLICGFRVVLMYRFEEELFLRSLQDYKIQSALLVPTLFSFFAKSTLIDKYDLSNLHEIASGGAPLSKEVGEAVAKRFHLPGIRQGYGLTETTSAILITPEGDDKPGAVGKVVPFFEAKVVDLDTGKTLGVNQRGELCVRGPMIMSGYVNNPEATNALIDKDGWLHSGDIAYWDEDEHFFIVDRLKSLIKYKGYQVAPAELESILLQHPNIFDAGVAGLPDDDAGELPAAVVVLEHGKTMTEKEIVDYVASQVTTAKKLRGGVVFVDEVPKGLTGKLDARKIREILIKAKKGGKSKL
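Titration-based qHTS; buffer 50 mM imidazole pH 7.2, 50 mM KCl, 7 mM MgCl2, 10 uM ATP, 0.01% Tween 20, 0.05% BSA; luciferase/luciferin detector mix added after compound; 8 min, ambient; luminescence.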
Each line names hits and unclear results; the compound was inactive in the other large screens; ! = not confirmed by another sample. A selection: hits, their analogues and other compounds. The true share with any hit is near 2.5%. The call rests on the fitted dose curve; in most records, active means well fitted curve in the direction sought with a large enough effect; inconclusive means small, poorly fitted or top-dose-only effect, or another doubt; inactive means no such curve, though single readings can be large; an effect the other way counts as inactive or inconclusive.

O=C1C(Cl)=C(Cl)C(=O)C(Cl)=C1Cl	p53ts 39C tox inconclusive, p53ts 32C tox 5µM (no result: Luciferase inh)
CC(=O)c1cccc(NC(=O)c2cccn(Cc3cccc(C)c3)c2=O)c1	none (no result: Luciferase inh)
CCOc1ccc(Br)c(C2(O)CC(C)N(C)CC2C)c1 (stereo unspecified)	p53ts 32C tox inconclusive, Luciferase inh 25µM
CC(C)C[C@H]1C(=O)N2CCC[C@@H]2[C@]2(O)O[C@](NC(=O)[C@H]3C=C4c5cccc6[nH]cc(c56)C[C@H]4N(C)C3)(C(C)C)C(=O)N12	none (no result: p53ts 39C tox, p53ts 32C tox)
NC(=NCCC[C@@H](N)C(=O)O)N[N+](=O)[O-]	none (no result: p53ts 39C tox, p53ts 32C tox)
CN(CCC(=O)O)C1=Nc2ccc(Cl)cc2C(c2ccccc2)=[N+]([O-])C1	none
NC(N)=Nc1ccc2[nH]c3c(c2c1)C[C@]1(O)[C@@H]2Cc4ccc(O)c5c4[C@]1(CCN2CC1CC1)[C@H]3O5	p53ts 39C tox 25µM, p53ts 32C tox 13µM
C/C=C(\C)C(=O)O[C@@H]1C(C)=C2[C@H]([C@@H]1OC(=O)CCCCCCC)[C@@](C)(OC(C)=O)C[C@@H](OC(=O)CCC)[C@@]1(O)[C@H]2OC(=O)[C@]1(C)O	p53ts 39C tox 13µM, p53ts 32C tox 25µM
Nc1ccc(CCN2CCN(c3cccc(C(F)(F)F)c3)CC2)cc1	none
C[C@@H]1CC[C@@]2(OC1)O[C@H]1[C@@H](O)[C@H]3[C@@H]4CC[C@H]5C[C@@H](O[C@@H]6O[C@H](CO)[C@H](O[C@@H]7O[C@H](CO)[C@@H](O)[C@H](O[C@@H]8OC[C@@H](O)[C@H](O)[C@H]8O)[C@H]7O[C@@H]7O[C@H](CO)[C@@H](O)[C@H](O[C@@H]8O[C@H](CO)[C@@H](O)[C@H](O)[C@H]8O)[C@H]7O)[C@H](O)[C@H]6O)[C@H](O)C[C@]5(C)[C@H]4CC[C@]3(C)[C@H]1[C@@H]2C	p53ts 39C tox 13µM (no result: Luciferase inh)
O=C(O)[C@H]1[C@H](C(=O)O)[C@H]2CC[C@@H]1O2	none
OC[C@H]1CCCN2CCCC[C@@H]12	none (no result: p53ts 39C tox, p53ts 32C tox)
O=C(O)[C@@H](O)[C@@H](O)[C@@H]1[O][Sb][O][C@@H]1CO	none
CSC([N-]/N=C/c1cccc(C)n1)=[S]=[Cu].CS[C@H]([S-])[N-]/N=C/c1cccc(C)n1	p53ts 39C tox inconclusive, p53ts 32C tox 2µM
Ic1ccccc1CN[C@@H]1C2CCN(CC2)[C@H]1C(c1ccccc1)c1ccccc1	p53ts 39C tox 20µM, p53ts 32C tox inconclusive
C[C@@]12CC[C@H]3[C@H](CCC4=CC(=O)CC[C@H]43)[C@H]1CC[C@H]2OC1(O)C(=O)c2ccccc2C1=O	none
OCCN1CCN(CCCN2c3ccccc3Sc3ccc(C(F)(F)F)cc32)CC1	p53ts 39C tox 13µM!, p53ts 32C tox inconclusive
CC(=O)c1cccc(NC(=O)c2cc3c(s2)-c2c(C)cccc2OC3)c1	p53ts 39C tox 5µM, p53ts 32C tox 10µM (no result: Luciferase inh)
Cc1ccc(Cl)cc1N1CCN(C(=O)C2CCN(Cc3nc(-c4ccc(Cl)cc4)oc3C)CC2)CC1	p53ts 39C tox 13µM (no result: Luciferase inh)
CC(C)N[C@@H](C)Cc1ccc(I)cc1	none
O=CN1C[C@H]2C[C@@H](C1)c1cccc(=O)n1C2	none (no result: p53ts 39C tox, p53ts 32C tox)
Cc1nnc(NC(=O)c2cccn(Cc3cccc(Cl)c3)c2=O)s1	none (no result: Luciferase inh)
Cn1c(=O)c2[nH]cnc2n(C)c1=O.[CH2-][C@H](Cc1cccc2cc(C(=O)O)c(=O)oc12)OC.[Hg].[OH-]	none
C=CCn1c(O)c(C(C)=NCc2cc(OC)cc(OC)c2)c(=O)[nH]c1=O	p53ts 39C tox inconclusive, p53ts 32C tox 10µM
CN[C@H]1[C@H]2[C@H]3CCN2C[C@@H]1O3	none (no result: p53ts 39C tox, p53ts 32C tox)
O=c1ccc2cc(O[C@@H]3O[C@@H](CO)[C@@H](O)[C@@H](O)[C@H]3O)c(O)cc2o1	none (no result: p53ts 39C tox, p53ts 32C tox)
Cc1ccc(C2(O)CC(C)N(C)CC2C)cc1 (stereo unspecified)	none
C=CCN1CC[C@@]23c4c5ccc(O)c4O[C@H]2/C(=N\N=C2/CC[C@@]4(O)[C@H]6Cc7ccc(O)c8c7[C@@]4(CCN6CC=C)[C@@H]2O8)CC[C@]3(O)[C@@H]1C5	p53ts 39C tox inconclusive, p53ts 32C tox inconclusive
Nc1ccccc1C(=O)O	none (no result: Luciferase inh)
CC[C@]1(O)CC(O[C@@H]2CC(N(C)C)C(O)C(C)O2)c2c(cc3c(c2O)C(=O)c2c(O)cccc2C3=O)C1C(=O)OC (stereo partly specified)	p53ts 39C tox inconclusive (no result: Luciferase inh)
Cc1onc(-c2ccccc2Cl)c1C(=O)OCC(=O)c1ccc2c(c1)OCCO2	Luciferase inh 16µM
C=CCn1c(O)c(C(C)=NCc2cccnc2)c(=O)[nH]c1=O	none
CC[C@@]1(O)CC(O)c2c(cc3c(c2O)C(=O)c2c(O)ccc(O)c2C3=O)C1C(=O)OC (stereo partly specified)	p53ts 39C tox 13µM, p53ts 32C tox inconclusive (no result: Luciferase inh)
COc1ccc2c(c1)[C@]13CCCC[C@@H]1[C@H](C2)NCC3	none
C[N+]1(C)CCO[C@@](O)(c2ccc(-c3ccc([C@]4(O)C[N+](C)(C)CCO4)cc3)cc2)C1	none
COc1ccc(NC(C)=O)cc1NC(=O)c1cccn(Cc2ccccc2)c1=O	none (no result: Luciferase inh)
C[C@@H]1O[C@H](OC2[C@@H](O)[C@H](O)C(O)[C@H](O)[C@H]2O)[C@@H](N)C[C@@H]1N=C(N)C(=O)O (stereo partly specified)	none
Cc1cc[c]([Sb]2[O][C@H]([C@H](O)[C@H](O)C(=O)O)[C@@H](CO)[O]2)cc1	none
C=C(C)CN1CC[C@@]23c4c5ccc(O)c4O[C@H]2c2[nH]c4ccccc4c2C[C@]3(O)[C@@H]1C5	p53ts 39C tox 32µM, p53ts 32C tox inconclusive
O=C1C[C@H]2OCCC=C3CN4CC[C@@]56c7ccccc7N1[C@@H]5[C@H]2[C@H]3C[C@@H]46	none (no result: p53ts 39C tox, p53ts 32C tox)
COc1ccccc1NC(=O)c1oc2ccccc2c1NC(=O)c1ccccc1C(F)(F)F	p53ts 39C tox 16µM, p53ts 32C tox inconclusive (no result: Luciferase inh)
CN(C)c1ccc(N)cc1	p53ts 39C tox 32µM (no result: Luciferase inh)
CN(C)c1ccc(N=O)cc1	p53ts 39C tox inconclusive (no result: Luciferase inh)
CC[C@H]1CN2CC[C@@H]1C[C@@H]2[C@H](O)c1ccnc2ccccc12	none (no result: p53ts 39C tox, p53ts 32C tox)
Cc1ccc(Cl)cc1NC(=O)NCc1cccn1Cc1ccc(F)cc1	p53ts 39C tox 10µM, p53ts 32C tox inconclusive (no result: Luciferase inh)
Nc1ccccc1C(=O)OCCOc1ccccc1	Luciferase inh 13µM
Cc1cc(NC(=O)COC(=O)c2c(C)nn(Cc3ccccc3)c2Cl)no1	none
CC(C)n1cc2c3c(cccc31)[C@@H]1C[C@H](C(=O)O[C@@H](C)[C@H](C)O)CN(C)[C@H]1C2	none
CN1CCc2cc3c(cc2[C@@H]1[C@H]1OC(=O)c2c1ccc1c2OCO1)OCO3	none (no result: p53ts 39C tox, p53ts 32C tox)
CCCCOc1ccc(CN2C(=O)C(=O)c3cc(C)ccc32)cc1OC	p53ts 39C tox 10µM (no result: Luciferase inh)
CNc1ccc2oc(C[C@@H]3O[C@@]4(CC[C@H]3C)O[C@@H]([C@@H](C)C(=O)c3ccc[nH]3)[C@@H](C)C[C@H]4C)nc2c1C(=O)O	none (no result: p53ts 39C tox, p53ts 32C tox)
COC(=O)C[C@]1(C(=O)OC)CN(C#N)N(c2ccc(Cl)cc2)C12c1ccccc1-c1ccccc12	p53ts 39C tox inconclusive, p53ts 32C tox 6.3µM (no result: Luciferase inh)
COc1cc(CC2C(=O)N(C)C(=O)N(C)C2=O)ccc1OCc1ccccc1	none
C=C1CC[C@@]2(O)[C@H]3Cc4ccc(O)c5c4[C@@]2(CCN3CC2CC2)[C@H]1O5	none (no result: p53ts 39C tox, p53ts 32C tox)
N[C@H](Cn1cc(I)c(=O)[nH]c1=O)C(=O)O	none (no result: p53ts 39C tox, p53ts 32C tox)
